8 compounds from PubChem BioAssay (Tox21) can be followed below.

Values without a mark were called inactive. Results filed as inconclusive are left out. Active and inactive are the calls of the source. Unless noted, calls come from the whole dose curve.

Assay [1] is described as follows: Nuclear factor erythroid 2-related factor 2/antioxidant responsive element (Nrf2/ARE) small molecule agonists: qHTS cell viability counter screen in human keratinocytes (AID 1919968; active = well fitted curve in the direction sought with a large enough effect in the repeat runs; an effect the other way counts as inactive or inconclusive; note: nearly all actives have a fitted effect of over 55% in size; note: potency is the fitted concentration of half-maximal effect). In outline: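 Parallel cytotoxicity read: KeratinoSens HaCaT cells, compound treatment 23 h, viability by CellTiter-Fluor fluorescence 1 h post-reagent.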
For orientation: In qHTS, concentration-response curves come from the screen itself.

The nature of assay [2]: Nuclear factor erythroid 2-related factor 2/antioxidant responsive element (Nrf2/ARE) small molecule agonists: luciferase reporter gene qHTS assay in human keratinocytes (AID 1919969; note: nearly all actives have a fitted effect of over 35% in size). (In general: In a reporter assay the amount or activity of a reporter protein is the signal.)
Assay [3] concerns the target Gonadotropin-releasing hormone receptor (Homo sapiens) (UniProt P30968). Kind of assay: Human gonadotropin-releasing hormone receptor (GnRHR) small molecule agonists, calcium flux assay in GnRHR-HEK293 cells (AID 1920063). Note: nearly all actives have a fitted effect of over 35% in size. The essentials: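 Calcium flux, agonist mode, human GnRHR stably integrated in HEK293; dye 1 h at 37 C before compound; Ex/Em=480/540 kinetic read, 3 min; 15 concentrations, triplicate.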

Assay [4] addresses KiSS-1 receptor (Homo sapiens) (UniProt Q969F8). Kind of assay: Human kisspeptin (KISS1R) small molecule agonists, calcium flux assay in KISS1R-HEK293 cells (AID 1920064; active = well fitted curve in the direction sought with a large enough effect in the repeat runs; an effect the other way counts as inactive or inconclusive). In outline: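 Triplicate 15-concentration series were applied to dye-loaded human KISS1R HEK293 cells, and agonist-evoked calcium fluorescence was captured for 3 min.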
(In general: Calcium assays in cells follow changes in intracellular calcium, usually with a dye or a luminescent sensor.)

Assay [5] can be described thus: G protein-coupled receptor (GPCR) small molecule agonists, calcium flux assay: HEK293 wild type cell line counter screen (AID 1920065). In outline:
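Non-specific calcium responders were flagged by adding DMSO-dissolved compounds to dye-loaded cells and reading 480/540 nm fluorescence each second for 3 min; ATP served as positive control.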

Assay [6] in a line: p53 small molecule agonists, cell-based qHTS assay with human liver microsomes (AID 1963577).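 Note: p53 response element beta-lactamase reporter cells with liver microsomes plus NADPH.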 In outline:
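Metabolically competent format: test substances, human liver microsomes and NADPH (both 0.5 mg/mL final) incubated with p53RE-bla cells 16 h at 37 C. Beta-lactamase reporter signal then quantified by fluorescence.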

Assay [7] can be described thus: p53 small molecule agonists, cell-based qHTS assay with rat liver microsomes (AID 1963578). In outline: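 Each plate received p53RE-bla cells, then compound, then rat liver microsomes and NADPH (both 0.5 mg/mL final). Plates were held 16 h at 37 C, and beta-lactamase activity was detected with LiveBLAzer over 2 h.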
The nature of assay [8]: p53 small molecule agonists, cell-based qHTS assay with human liver microsomes: qHTS cell viability counter screen (AID 1963579). Note: nearly all actives have a fitted effect of over 45% in size. The essentials:
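Tox21 library compounds, delivered from DMSO stocks, were tested on p53RE-bla cells together with 0.5 mg/mL human liver microsomes and 0.5 mg/mL NADPH (final) over 16 h at 37 C; CellTiter-Glo luminescence served as the cytotoxicity measure.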

Assay [9] is described as follows: p53 small molecule agonists, cell-based qHTS assay with rat liver microsomes: qHTS cell viability counter screen (AID 1963580). Note: nearly all actives have a fitted effect of over 45% in size. In outline:
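Cytotoxicity counter screen: intracellular ATP read by CellTiter-Glo luminescence in the p53 reporter wells. HCT-116 p53RE-bla cells were treated for 16 h at 37 C alongside rat liver microsomes and NADPH, each 0.5 mg/mL final.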

Assay [10] is described as follows: p53 small molecule agonists, cell-based qHTS assay: qHTS cell viability counter screen (AID 1963581). Note: nearly all actives have a fitted effect of over 45% in size. The essentials: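 Multiplexed with the reporter read, a CellTiter-Glo step (30 min, room temperature) gauges ATP-based viability of HCT-116 p53RE-bla cells after 16 h compound incubation at 37 C.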
Assay [11] can be described thus: p53 small molecule agonists, cell-based qHTS assay (AID 1963582; active = well fitted activation curve with a large enough effect in the signal ratio in the repeat runs, not every such curve was filed as active; the % refers to the signal ratio). The essentials: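 Beta-lactamase reporter cells (p53RE-bla) treated with compounds for 16 h at 37 C; FRET substrate, 2 h, room temperature; fluorescence intensity.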
The nature of assay [12]: cAMP Responsive Elements (CRE) small molecule antagonists, cell-based qHTS assay (AID 1963591; active = well fitted inhibition curve with a large enough effect in the signal ratio in the repeat runs, not every such curve was filed as active; the % refers to the signal ratio). In outline: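 Fluorescence intensity from cleaved LiveBLAzer B/G substrate (2 h, room temperature) quantified CRE-bla activity in HEK 293T cells exposed 3 h to compound with 0.25 uM final NKH477.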
Assay [13] deals with Beta-2 adrenergic receptor (Homo sapiens) (UniProt P07550). The assay is described as follows: Adrenergic beta2 receptor (ADRB2) small molecule antagonists, cell-based qHTS assay (AID 1963592). Note: series mostly up to about 92 µM; nearly all actives have a fitted effect of over 50% in size. The essentials: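 Assay format: CHO-ADRB2 cells, 18-20hr seeding at 37C/5% CO2, then compound plus 1nM isoproterenol agonist mix for 0.5hr RT. Homogeneous time-resolved fluorescence cAMP detection after 1hr, expressed as 665/615 nm ratio.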
Chain of Beta-2 adrenergic receptor (Homo sapiens) (P07550 whole entry, looked up): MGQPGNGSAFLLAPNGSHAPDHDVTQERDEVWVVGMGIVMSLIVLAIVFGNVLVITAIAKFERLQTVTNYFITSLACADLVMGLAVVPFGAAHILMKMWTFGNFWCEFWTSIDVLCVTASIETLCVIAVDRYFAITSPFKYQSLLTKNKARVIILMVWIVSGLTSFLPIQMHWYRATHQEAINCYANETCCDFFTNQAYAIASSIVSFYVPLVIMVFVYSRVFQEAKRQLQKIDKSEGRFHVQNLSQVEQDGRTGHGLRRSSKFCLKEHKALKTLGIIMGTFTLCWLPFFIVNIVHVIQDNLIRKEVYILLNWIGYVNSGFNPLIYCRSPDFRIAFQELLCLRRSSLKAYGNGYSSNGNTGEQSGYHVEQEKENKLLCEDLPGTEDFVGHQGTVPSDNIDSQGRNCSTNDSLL

Assay [14] concerns the target D(2) dopamine receptor (Homo sapiens) (UniProt P14416). Kind of assay: Dopamine D2 receptor (DRD2) small molecule agonists, cell-based qHTS assay (AID 1963594). Note: nearly all actives have a fitted effect of over 35% in size. In outline:
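cAMP accumulation in DRD2-HEK293 cells measured by HTRF after 1 h detection; compounds added 10 min before NKH477 (200nM […]) forskolin-analogue stimulation, 30 min at room temperature, with Ro20-1724 present at 0.1 mM final.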

For assay [15] the target is unchanged. Kind of assay: Dopamine D2 receptor (DRD2) small molecule antagonists, cell-based qHTS assay (AID 1963595; active = well fitted inhibition curve with a large enough effect in the signal ratio in the repeat runs, with a control signal flat; the % refers to the signal ratio; note: potency is the fitted concentration of half-maximal effect). In outline:
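Antagonism was scored as restored cAMP in HEK293-DRD2 cells. These cells were stimulated with 200 nM NKH477 and 12 nM quinpirole for 30 min at room temperature, in the presence of 0.1 mM Ro20-1724.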

Assay [16] concerns the target 5-hydroxytryptamine receptor 2A (Homo sapiens) (UniProt P28223). The assay is described as follows: 5-hydroxytryptamine receptor 2A (HTR2A) small molecule antagonists, cell-based qHTS assay (AID 1963586). Note: nearly all actives have a fitted effect of over 45% in size. The essentials: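 CHO cells stably expressing human HTR2A were plated for 18 h at 37 C, then loaded with calcium dye for 1 h. Compounds were preincubated 5 min at room temperature before DOI (4 nM solution) was added. Kinetic fluorescence was read for 3 min.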

Assay [17] has the same target. Kind of assay: 5-hydroxytryptamine receptor 2A (HTR2A) small molecule agonists, cell-based qHTS assay (AID 1963587). Note: nearly all actives have a fitted effect of over 30% in size. In outline: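 Kinetic calcium-flux fluorescence (2 min, 1 sec intervals) after compound addition in agonist mode. HTR2A-CHO cells were cultured 18 h, then dye-loaded 1 h at 37 C.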
Assay [18] has as its target Muscarinic acetylcholine receptor M1 (Homo sapiens) (UniProt P11229). The assay is described as follows: Cholinergic receptor muscarinic 1 (CHRM1) small molecule agonists, cell-based qHTS assay (AID 1963589). Note: nearly all actives have a fitted effect of over 35% in size. The essentials:
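qHTS, 15-point titration, 3 independent runs: compounds pin-transferred onto dye-loaded CHRM1-CHO cells (human M1), calcium fluorescence followed every second to detect agonism.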

Assay [19] in a line: cAMP Responsive Elements (CRE) small molecule agonists, cell-based qHTS assay (AID 1963590). In outline: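 Quantitative HTS for CRE agonists: HEK 293T CRE-bla cells, overnight plating, 3 h compound incubation at 37 C/5% CO2, then 2 h room-temperature LiveBLAzer B/G FRET substrate loading.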
In assay [20] the target is Beta-2 adrenergic receptor (Homo sapiens) (UniProt P07550). Kind of assay: Adrenergic beta2 receptor (ADRB2) small molecule agonists, cell-based qHTS assay (AID 1963593).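 Note: CHO cells stably overexpressing human ADRB2.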 The essentials: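 CHO cells stably over-expressing ADRB2 were plated overnight at 37C, then dosed with compounds plus a stimulation mix containing 100uM IBMX and 25uM Ro-20-1724 for 0.5hr at room temperature. cAMP was measured by HTRF competition, 1hr.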
% is set by controls: 0 for no effect and ±100 for the full control effect.

Chain of KiSS-1 receptor (Homo sapiens) (Q969F8 whole entry, looked up): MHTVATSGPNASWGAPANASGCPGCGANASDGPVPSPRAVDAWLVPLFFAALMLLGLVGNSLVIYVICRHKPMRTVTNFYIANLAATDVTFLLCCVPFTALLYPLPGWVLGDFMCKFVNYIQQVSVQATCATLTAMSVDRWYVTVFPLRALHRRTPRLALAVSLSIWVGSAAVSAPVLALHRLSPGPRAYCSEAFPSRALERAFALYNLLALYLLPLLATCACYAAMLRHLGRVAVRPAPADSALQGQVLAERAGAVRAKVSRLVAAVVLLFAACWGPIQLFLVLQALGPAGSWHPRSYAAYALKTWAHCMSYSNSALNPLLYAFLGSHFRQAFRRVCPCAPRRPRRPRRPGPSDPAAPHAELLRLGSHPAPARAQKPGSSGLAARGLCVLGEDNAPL
Chain of D(2) dopamine receptor (Homo sapiens) (P14416 whole entry, looked up): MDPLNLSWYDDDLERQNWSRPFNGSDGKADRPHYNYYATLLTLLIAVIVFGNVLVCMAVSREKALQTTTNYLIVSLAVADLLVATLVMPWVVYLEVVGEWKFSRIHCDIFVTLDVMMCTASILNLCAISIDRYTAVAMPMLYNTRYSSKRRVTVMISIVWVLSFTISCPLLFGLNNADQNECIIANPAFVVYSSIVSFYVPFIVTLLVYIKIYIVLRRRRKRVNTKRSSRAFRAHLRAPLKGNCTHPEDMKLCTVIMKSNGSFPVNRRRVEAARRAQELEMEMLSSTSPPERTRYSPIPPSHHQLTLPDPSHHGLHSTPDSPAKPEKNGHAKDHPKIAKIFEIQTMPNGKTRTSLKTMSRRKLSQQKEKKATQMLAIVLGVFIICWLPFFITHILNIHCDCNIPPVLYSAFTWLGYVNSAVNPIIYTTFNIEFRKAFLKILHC
Chain of Gonadotropin-releasing hormone receptor (Homo sapiens) (P30968 whole entry, looked up): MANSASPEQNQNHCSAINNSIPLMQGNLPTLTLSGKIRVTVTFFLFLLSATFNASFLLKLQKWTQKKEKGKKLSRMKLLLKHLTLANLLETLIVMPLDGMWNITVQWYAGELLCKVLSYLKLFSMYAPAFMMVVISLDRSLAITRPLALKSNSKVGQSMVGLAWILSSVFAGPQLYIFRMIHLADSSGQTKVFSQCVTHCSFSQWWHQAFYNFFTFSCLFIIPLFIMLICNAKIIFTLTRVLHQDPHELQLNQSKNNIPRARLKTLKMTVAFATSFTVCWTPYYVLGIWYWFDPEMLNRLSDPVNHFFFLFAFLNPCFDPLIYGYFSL
Chain of 5-hydroxytryptamine receptor 2A (Homo sapiens) (P28223 whole entry, looked up): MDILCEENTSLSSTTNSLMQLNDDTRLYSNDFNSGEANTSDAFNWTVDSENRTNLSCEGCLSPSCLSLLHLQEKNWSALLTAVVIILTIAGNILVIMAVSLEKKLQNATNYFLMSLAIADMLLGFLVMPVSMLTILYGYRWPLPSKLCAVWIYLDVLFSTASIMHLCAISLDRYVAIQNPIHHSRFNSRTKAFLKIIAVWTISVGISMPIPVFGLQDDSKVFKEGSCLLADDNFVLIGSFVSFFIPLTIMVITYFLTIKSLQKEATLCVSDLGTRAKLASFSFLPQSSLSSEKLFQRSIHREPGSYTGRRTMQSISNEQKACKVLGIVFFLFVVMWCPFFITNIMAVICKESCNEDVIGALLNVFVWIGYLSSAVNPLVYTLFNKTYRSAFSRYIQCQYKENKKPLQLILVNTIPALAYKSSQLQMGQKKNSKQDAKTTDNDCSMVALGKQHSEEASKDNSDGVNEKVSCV
Chain of Muscarinic acetylcholine receptor M1 (Homo sapiens) (P11229 whole entry, looked up): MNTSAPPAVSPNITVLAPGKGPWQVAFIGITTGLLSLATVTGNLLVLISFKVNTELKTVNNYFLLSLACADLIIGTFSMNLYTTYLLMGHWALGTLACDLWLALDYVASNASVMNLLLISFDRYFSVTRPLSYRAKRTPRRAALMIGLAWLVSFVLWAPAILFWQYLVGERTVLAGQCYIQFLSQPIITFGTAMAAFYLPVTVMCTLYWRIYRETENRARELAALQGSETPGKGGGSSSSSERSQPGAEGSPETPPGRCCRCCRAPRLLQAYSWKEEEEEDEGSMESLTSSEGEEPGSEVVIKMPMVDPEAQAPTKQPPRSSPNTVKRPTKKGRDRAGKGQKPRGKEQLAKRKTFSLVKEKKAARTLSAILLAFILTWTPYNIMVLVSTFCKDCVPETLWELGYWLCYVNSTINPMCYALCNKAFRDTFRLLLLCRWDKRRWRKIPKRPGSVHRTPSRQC

In the case of `Cn1c(=O)c2c(ncn2CC(O)CO)n(C)c1=O` (stereo not given), the Potency result in assay [1], in assay [2], in assay [3], in [6], in assay [7] and in assay [8] was “inactive” throughout. Further, the Potency result in [9], in assay [10], in assay [11], in assay [12], in [13] and in assay [14] was “inactive” throughout. The Potency result in assay [15] is “inactive”. The outcome in assay [4] and in assay [5] was inactive.

As for `BrC/C=C/CBr`, the activity change, negative = cytotoxicity in [1] was -3.14% [at 19 µM]; in [8] it was -4.11% [at 13.5 µM]; in assay [9] it was -2.57% [at 13.5 µM]; in [10], -2.07% [at 13.5 µM]. Also, the activity, positive = activation in [2] is -2.5% [at 19 µM]. In addition, the activity change in [3] was 0.305% [at 11.8 µM, active compounds read high]. In addition, the activation in [4] is -0.639% [at 15.8 µM]; in assay [5], 0.681% [at 11.8 µM]; in assay [6], -4.84% [at 13.5 µM]; in assay [7], -1.81% [at 13.6 µM]; in assay [17], -0.944% [at 15.9 µM]; in [18] it was 1.37% [at 15.8 µM]. Also, the activation in assay [19] was -0.306% [at 19 µM]; in assay [14], -0.205% [at 19 µM]. The activity, negative = inhibition in assay [16] is -12.9% [at 12.7 µM]. Besides, the activity change, negative = inhibition in [12] is -2.76% [at 18.9 µM]; in assay [13], -26% [at 19 µM]. Besides, the Potency result in [20] is “inactive”.

Turning to `CN1C(=O)OC(C)(C)C1=O`, the Potency result in assay [1], in assay [2], in assay [3], in assay [6], in assay [7] and in assay [8] was “inactive” each time. Also, the Potency entry in [9], in assay [10], in [11], in [19], in assay [13] and in [14] was “inactive” in each case. For the same compound, the Potency entry in [15] was “inactive”. Further, the outcome in [4] and in [5] was inactive.

For `Oc1cccc(O)c1O`, the Potency entry in [1], in assay [2], in assay [3], in assay [6], in assay [7] and in assay [8] was “inactive” each time. The Potency entry in assay [9], in assay [10], in [11], in [19], in [12] and in assay [14] was “inactive” throughout. Also, in [15], the Potency entry is “inactive”. In addition, the outcome in assay [4] and in [5] was inactive.

`CCN(CC)CCNC(=O)c1cc(Cl)c(N)cc1OC`: the Potency entry in [1], in assay [2], in assay [3], in [6], in assay [7] and in assay [8] was “inactive” throughout. The Potency result in assay [9], in assay [10], in assay [11], in [19], in assay [12] and in [14] was “inactive” throughout. Moreover, the outcome in assay [4] and in assay [5] was inactive. For the same compound, the Potency in assay [15] was 1.68 µM (active).

Take `CN(Cc1cc(Br)cc(Br)c1N)C1CCCCC1`: the Potency in assay [1] was 16.8 µM (active). For the same compound, the Potency result in [2], in assay [3], in assay [6], in assay [7], in [8] and in assay [9] was “inactive” in each case. Besides, the Potency result in [10], in [11], in [19], in assay [13], in assay [20] and in assay [14] was “inactive” each time. In addition, the Potency result in assay [15] is “inactive”. In addition, the outcome in [4] and in assay [5] was inactive.

For `CC(=O)CCCCn1c(=O)c2c(ncn2C)n(C)c1=O`, the Potency result in assay [1], in [2], in assay [3], in [6], in assay [7] and in assay [8] was “inactive” in each case. The Potency result in [9], in [10], in assay [11], in assay [19], in [13] and in assay [14] was “inactive” in each case. Further, the Potency entry in assay [15] was “inactive”. The result in [4] and in assay [5] was inactive.

Consider `COc1c(N2CCNC(C)C2)c(F)cc2c(=O)c(C(=O)O)cn(C3CC3)c12` (stereo not given), for which the Potency entry in [1], in assay [2], in [3], in assay [6], in [7] and in assay [8] was “inactive” in each case. The Potency result in assay [9], in assay [10], in assay [11], in assay [19], in [12] and in [13] was “inactive” in each case. Also, the Potency entry in [14] and in assay [15] was “inactive” throughout. Moreover, the result in [4] and in [5] was inactive.
